Assay outcomes as filed in PubChem BioAssay.
Hits are enriched below; roughly 2.1% of the tested compounds scored in any of these assays.
HNF4A DNA FP: change in binding of human HNF4 alpha to DNA | HNF4a-FITC DNA binding, fluorescence polarization, 1 h | activity change, % at 10 µM | 0.3% of 360,000 active; in the data active means activity change above about 30%, passing the limit was not always enough
Myeloid diff 2: myeloid differentiation induction | ER-HoxA9 myeloid progenitors, lysozyme-GFP differentiation, flow cytometry | calls only at 10 µM | 1% of 360,000 active;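 active means normalized GFP-positive differentiation at or above the plate's own cutoff, the solvent-only control mean plus 3 SD; inconclusive means no clear call, values can overlap the other calls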;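 further: cells exposed to compound for four days before flow analysis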
TPT1 inh: blocks Candida albicans tRNA 2'-phosphotransferase; 0.81% of 300,000 active; recombinant caTPT1, FP RNA substrate dephosphorylation; inhibition, % at 5 µM; AID 1962;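 active means inhibition above the mean of all tested compounds plus 3 SD, set per screening campaign, cut at about 24% in these data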;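 further: plate controls were DMSO alone for no effect and ferristatin control at 100 nM for full effect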
Rpn11 inh: Rpn11 (human) deubiquitinase inhibition | human 26S proteasome, Ub4-pepOG fluorescence polarization; 20S core pre-blocked with epoxomicin | inhibition, % at 20 µM | 0.59% of 360,000 active;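 active means inhibition at 20 µM, scaled to each plate's controls, above about 33%, limit read from the data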
Rpn11 inh conf: confirmation of human proteasome Rpn11 inhibitors. shares compounds with Rpn11 inh. purified human 26S proteasome, Ub4-pepOG fluorescence polarization; proteasome pretreated with epoxomicin. inhibition, % at 20 µM. 29% of 1,900 active. AID 602318
MMP-2 counter: blocks human MMP-2, flagging nonselective RPN11 hits; inhibition, % at 20 µM; shares compounds with Rpn11 inh; recombinant MMP-2, FRET peptide cleavage fluorescence; 4% of 1,900 active;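 further: human MMP-2 activated beforehand with APMA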
Thrombin FP: blocks bovine thrombin, flagging nonselective RPN11 hits. 13% of 1,900 active. shares compounds with Rpn11 inh. inhibition, % at 20 µM. bovine thrombin cleavage of Ub4-pepOG, fluorescence polarization;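 active means mean inhibition at least 40% at 20 µM, or signal 3 deviations below plate average, so some actives read negative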;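 further: plate controls were thrombin with DMSO for no effect and buffer wells lacking thrombin for full effect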
Target sequence (P00735 whole entry, looked up): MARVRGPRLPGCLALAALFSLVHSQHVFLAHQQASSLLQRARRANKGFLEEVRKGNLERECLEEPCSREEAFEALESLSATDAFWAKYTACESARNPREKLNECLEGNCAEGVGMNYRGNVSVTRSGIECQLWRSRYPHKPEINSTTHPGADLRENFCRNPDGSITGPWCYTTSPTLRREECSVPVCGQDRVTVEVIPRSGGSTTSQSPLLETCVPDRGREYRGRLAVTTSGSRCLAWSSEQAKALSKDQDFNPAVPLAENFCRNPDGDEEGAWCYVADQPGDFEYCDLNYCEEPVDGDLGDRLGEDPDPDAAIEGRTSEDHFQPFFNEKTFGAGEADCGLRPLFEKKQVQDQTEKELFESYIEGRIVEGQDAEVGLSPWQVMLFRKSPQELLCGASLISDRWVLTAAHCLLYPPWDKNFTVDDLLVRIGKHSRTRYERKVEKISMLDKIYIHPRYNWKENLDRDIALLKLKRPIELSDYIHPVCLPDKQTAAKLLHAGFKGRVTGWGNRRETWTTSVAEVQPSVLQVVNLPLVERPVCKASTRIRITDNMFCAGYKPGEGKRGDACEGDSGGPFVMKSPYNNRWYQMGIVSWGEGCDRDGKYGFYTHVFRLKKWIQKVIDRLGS
The depositor's hits bear a star; i = inactive; u = inconclusive; x = no result given; + = active, no number. Unless noted, no stated cut-off is given here; in the data, active means inhibition above about 40%; inactive means the rest.

SMILES | HNF4A DNA FP | Myeloid diff 2 | TPT1 inh | Rpn11 inh | Rpn11 inh conf | MMP-2 counter | Thrombin FP
CCOc1ccc2c(ccc(/C=C/c3cc(C)c4cccnc4c3O)[n+]2C)c1 | 6 | i | x | 112* | 102* | 75* | 40
CC(C)(C)n1nnnc1C1c2ccccc2C(=O)N1CCc1c[nH]c2ccccc12 (stereo not given) | -1 | i | x | x | x | x | x
O=c1ccc(NS(=O)(=O)c2ccccc2)cn1Cc1ccc(Cl)c(Cl)c1 | 14 | i | 2 | 36* | 20 | 28 | 3
CCN(C(=O)CN1CCCCC1C)c1c(N)n(Cc2ccccc2)c(=O)[nH]c1=O (stereo not given) | 5 | i | x | -5 | x | x | x
Cn1ccc2cc(NC(=O)Nc3cccnc3)ccc21 | -1 | i | -3 | 66* | 8 | -21 | -2
C=CCSC1=N/C(=C\c2sccc2C)C(=O)S1 | -2 | i | 1 | 2 | x | x | x
Cc1ccc(NC(=O)c2ccc(NCCCN3CCOCC3)c([N+](=O)[O-])c2)cc1Cl | 3 | i | -2 | 7 | x | x | x
O=C1c2cccnc2C(=O)N1Cc1ccc(F)cc1S(=O)(=O)NCc1ccco1 | 2 | i | 2 | 0 | x | x | x
Cc1cc2c(c(=O)n1C1CC1)C(c1cccc(Cl)c1)C(C#N)=C(N)O2 (stereo not given) | 28 | i | -1 | + | 8 | -1 | 7
COC(=O)c1ccc(/C=N/OCC(=O)NCCc2ccc(OC)c(OC)c2)cc1 | 2 | i | -2 | 33* | 2 | -6 | -13
Cc1nc(NC(=O)c2ccccc2)sc1-c1csc(NCCc2ccccc2)n1 | 27 | i | 0 | 44* | -4 | 7 | -15
CCOc1ccc(C2NC(=O)C(C#N)=C(S)N2c2ccc(C)cc2)cc1OC (stereo not given) | 31* | i | 1 | 70* | 5 | 23 | -3
COC(=O)Cc1c(C)c2ccc(OCC(C)=O)c(C)c2oc1=O | 2 | i | 4 | -2 | x | x | x
Fc1ccccc1NC(=S)NN(Cc1ccccc1)c1ccccc1 | 38* | i | -1 | 111* | -1 | 46* | -4
COc1cc(-c2nc3cc(C)ccn3c2NC2CCCCC2)ccc1-c1ccc(C(C)=O)cc1 | 14 | + | 6 | 42* | 13 | 4 | -11
CCOc1ccc(C(=O)CCC(=O)N2CCC(C(=O)OC)CC2)cc1 | 19 | i | 11 | 48* | 37 | 5 | 21
COc1cc(/C=C2\C=CC(=O)O2)cc(OC)c1 | 22 | i | 24 | 38* | 22 | -4 | 9
N#Cc1cccc(-c2cn(S(=O)(=O)c3ccc(Cl)cc3)nc2N)c1 | 2 | i | 1 | 1 | x | x | x
O=C(C[C@H]1C/C=C\CC[C@H](Cc2ccc(F)cc2)C(=O)O[C@H](c2ccccc2)CNC1=O)N[C@H](CO)Cc1ccccc1 | -2 | i | x | -1 | x | x | x
CC1(C)CC(=O)C(N=Nc2ccc(-c3ccccc3)cc2)=C(O)C1 | 33 | i | 8 | 48* | 24 | -27 | -12
CC[n+]1c(/C=C/c2cc([N+](=O)[O-])ccc2O)ccc2ccccc21 | -2 | i | 0 | 2 | x | x | x
O=c1[nH]c(-c2cccnc2)nc2sc(-c3ccccc3)cc12 | 6 | x | 2 | 2 | x | x | x
O=C(CCN1C(=O)/C(=C/c2ccco2)SC1=S)Nc1ccc(C(=O)O)c(O)c1 | -22 | i | 14 | 64* | 9 | 37 | -1
O=C1N/C(=N/N=C/c2ccccc2)SC1(c1ccccc1)c1ccccc1 | -3 | i | -1 | 0 | x | x | x
CCN(C(=O)CSc1nc2ccc(Cl)cc2[nH]1)C1CCS(=O)(=O)C1 (stereo not given) | 4 | i | x | 4 | x | x | x
SMILES | HNF4A DNA FP | Myeloid diff 2 | TPT1 inh | Rpn11 inh | Rpn11 inh conf | MMP-2 counter | Thrombin FP
CC(C)OC(=O)N(C)C[C@@H]1OCc2cn(nn2)CCCC(=O)N([C@@H](C)CO)C[C@H]1C | -2 | i | x | -6 | x | x | x
O=C(COC(=O)C1(c2ccc(F)cc2)CCCC1)N1CCc2ccccc21 | 1 | i | -3 | 0 | x | x | x
CCOc1cc(/C=C2/N=C(C)C(C(=O)OC)=C2O)ccc1O | 8 | i | 14 | 51* | 32 | -73 | 20
CCOc1ccc(C(=O)n2cnnc2N)cc1 | -2 | i | -2 | -1 | x | x | x
Cc1csc(=O)n1CCC(=O)OCC(=O)Nc1cc([N+](=O)[O-])ccc1Cl | -4 | i | 0 | -2 | x | x | x
Cc1noc(/C=C/c2ccco2)c1S(=O)(=O)N1CCC(C(=O)NC(C)c2ccccc2)CC1 (stereo not given) | 21 | + | 5 | 52* | 0 | -37 | -2
COc1ccc(C)cc1S(=O)(=O)N(CC(=O)N1CCOCC1)c1cc(C)cc(C)c1 | -1 | i | -4 | 2 | x | x | x
COc1ccc(-c2nn(-c3ccccc3)cc2CNC[C@H]2O[C@@H](n3cnc4c(N)ncnc43)[C@H](O)[C@@H]2O)cc1 | 0 | i | x | 0 | x | x | x
COc1ccc2cc(C(=O)C3CCCN(Cc4cnc(N5CCOCC5)s4)C3)ccc2c1 (stereo not given) | 0 | i | -5 | 42* | 0 | -20 | 6
CCCCn1c(NC(=O)CC)c(C#N)c2nc3ccccc3nc21 | 0 | i | 3 | 189* | 38 | -19 | -17
O=Cc1ccc(-c2ccccc2C(=O)O)o1 | -4 | i | -4 | -10 | x | x | x
Cc1ccc(/C=c2\sc3nc(-c4ccccc4Br)nn3c2=O)o1 | -12 | i | 11 | 43* | 31 | 6 | 13
O=c1c2c3nc4ccccc4nc3n(-c3ccc4c(c3)OCCO4)c2ncn1C1CCCC1 | 16 | i | 1 | 128* | -2 | -13 | -18
CCC(=O)Nc1c(C#N)c2nc3ccccc3nc2n1C1CCCCC1 | 12 | i | 1 | 92* | 6 | -29 | -5
O=C(O)c1ccc(N=Nc2c(O)[nH]c3ccc(Br)cc23)cc1 | 1 | i | 7 | 15 | x | x | x
O=C(NN=C1c2ccccc2-c2ccccc21)c1ccccn1 | 1 | i | 0 | 94* | 60* | -28 | -14
O=C(CSc1nnnn1C1CC1)Nc1ccc(S(=O)(=O)N2CCOCC2)cc1 | 3 | i | x | -1 | x | x | x
COc1cc(NC(=O)c2cccc(C)c2)c(Cl)cc1[N+](=O)[O-] | 4 | i | -2 | 1 | x | x | x
NC(=O)CC(NC(=O)Cc1ccc(Cl)cc1)c1ccc(NC2CCCC2)c([N+](=O)[O-])c1 (stereo not given) | 16 | i | 15 | 45* | 47* | -10 | 30
O=c1[nH]c2ccc(Cl)cc2c(-c2ccccc2)c1SC(=S)N1CCOCC1 | -4 | i | -5 | 42* | 7 | 1 | -14
Cc1c(C(=O)N2CCOCC2)sc(NC(=O)c2ccc3c(c2)OCO3)c1C#N | 5 | i | 4 | 41* | -4 | 5 | -17
O=[N+]([O-])c1ccc(/C=N/n2c(CO)nc3ccccc32)s1 | -9 | u | -5 | -12 | x | x | x
COC(C[C@@H](O)[C@H](C)[C@@H](O)COCc1ccccc1)OC | 9 | i | x | -2 | x | x | x
Cc1nc2scc(-c3ccc(C(C)C)cc3)c2c(=O)n1N | -3 | i | -1 | 0 | x | x | x
COc1ccccc1NC(=O)Nc1nc(CC(=O)Nc2cc(F)ccc2F)cs1 | 15 | i | 11 | 46* | 11 | -10 | -14
COC(=O)c1c(S(C)(=O)=O)nc(-c2ccccc2)[nH]c1=O | 2 | i | -1 | 3 | x | x | x
